From PubChem
HPGD inh – inhibitors of human 15-hydroxyprostaglandin dehydrogenase (HPGD). purified HPGD, NADH fluorescence kinetic, PGE2 substrate. Potency, µM, inactives show top-dose activity change, negative = inhibition, hits mostly inhibitors. AID 894. actives 4.3% (n = 150,000); also: potency is read from the fitted curve at half-maximal effect
Target sequence (P15428 whole entry, looked up): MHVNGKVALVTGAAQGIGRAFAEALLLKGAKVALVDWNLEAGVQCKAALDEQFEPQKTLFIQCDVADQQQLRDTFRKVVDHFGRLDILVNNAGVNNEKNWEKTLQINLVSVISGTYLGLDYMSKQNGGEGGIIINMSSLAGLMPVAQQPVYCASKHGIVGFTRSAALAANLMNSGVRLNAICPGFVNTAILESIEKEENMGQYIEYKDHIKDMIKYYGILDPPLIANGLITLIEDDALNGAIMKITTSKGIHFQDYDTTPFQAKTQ
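NADH formation kinetics: reaction with 30 uM PGE2 and 1 mM NAD+ (final), 20 nM enzyme, Tris-HCl pH 8 with Tween 20, after 15 min compound preincubation at room temperature. Fluorescence change, last versus first of five reads.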
IMPase cell inh – cell-permeable inhibitors of inositol monophosphatase (IMPase) | CHO-M1 cells, IP1 accumulation, HTRF TR-FRET ratio | inhibition (IP1 accumulation), % at 46.1 µM | 120,000 tested, under 10 active | AID 901; active = well fitted curve in the direction sought with a large enough effect in the signal ratio, not every such curve was filed as active; inconclusive = small, poorly fitted or top-dose-only effect, or a change in a side signal; inactive = no such curve, though single readings can be large or run the other way; the % refers to the signal ratio;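 also: cells stimulated with carbachol in lithium chloride buffer; plate controls were DMSO basal wells for no effect and reference inhibitor wells for full effect; higher means more IMPase inhibition seen as more IP1 and lower FRET ratio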
Target sequence (P97697 whole entry, looked up): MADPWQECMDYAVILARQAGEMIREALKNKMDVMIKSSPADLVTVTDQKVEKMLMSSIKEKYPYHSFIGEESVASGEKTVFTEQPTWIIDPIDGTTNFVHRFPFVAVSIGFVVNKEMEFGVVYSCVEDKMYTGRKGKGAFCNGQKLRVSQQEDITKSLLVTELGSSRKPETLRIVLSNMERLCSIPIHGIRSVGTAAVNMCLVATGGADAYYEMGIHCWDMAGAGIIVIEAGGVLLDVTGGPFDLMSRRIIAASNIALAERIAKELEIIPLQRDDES
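The IP-One HTRF competitive assay in carbachol-stimulated CHO-M1 cells quantifies cellular IP1. Compounds spanned up to 46 uM final, and activity is expressed as AC50 from concentration-response fits of the ratio and donor data.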
IMPase Li cell – IMPase inhibition in cells with lithium potentiation; CHO-M1 cells, IP1 TR-FRET (IP-One), carbachol + lithium; Potency, µM (top dose mostly 59.4 µM), inactives show at the highest dose activity, negative = IMPase inhibition, most hits filed as inhibitors; actives 0.35% (n = 210,000); AID 1457; active = well fitted inhibition curve with a large enough effect; inconclusive = small, poorly fitted or top-dose-only effect; inactive = no such curve, though single readings can be large or run the other way;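 also: IP1 builds up when IMPase is blocked and the TR-FRET signal falls; potency is read from the fitted curve at half-maximal effect; plate controls were basal vehicle for no effect and high inhibitor control for full effect; nearly all actives have a fitted effect of over 50% in size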
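CHO cells stably expressing M1 receptor (2000/well) were cultured 16–30 h, then exposed to compounds with a small lithium addition for 30 min at 37C. IP1 was measured by TR-FRET competition; AC50 from Hill fits.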
PNC inhibitor – inhibitors of perinucleolar compartment assembly; PC3M PTB-GFP, PNC prevalence imaging, 16 h; active compounds read low; activity change (PNC), negative = inhibition, % at 10 µM; actives 3.1% (n = 140,000); AID 2417;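 active = readout at or below -70, meaning at least 70% loss of cells showing the perinucleolar compartment, a nuclear body marking cancer cells; inconclusive = readout between -30 and a set limit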;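 also: plate controls were DMSO wells for no effect and camptothecin positive control wells for full effect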
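Read-out is percentage of cells bearing a perinucleolar compartment, from automated 20x imaging of fixed, Hoechst-stained PC3M PTB-GFP cells. Cells were seeded 4 h, then exposed 16 h to compound (23 nl of library stock) in duplicate plates.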
ALDH1A1 inh – inhibitors of human aldehyde dehydrogenase 1A1; P00352; Purified ALDH1A1, NADH fluorescence, propionaldehyde substrate; Potency, µM (series often up to 75.3 µM), without a hit: top-dose activity, negative = inhibition, most hits filed as inhibitors; actives 7.3% (n = 220,000); AID 1030;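 also: potency is read from the fitted curve at half-maximal effect; plate controls were no enzyme wells and a reference inhibitor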
* marks the source's active call; other numbers are inactive results; [ ] = remark or other dose. The list is not random: actives were taken first. Their share in the collection is about 11%. Unless noted, calls follow the shape of the dose curve; as a rule, active = well fitted inhibition curve with a large enough effect (not every such curve was filed as active); inconclusive = small, poorly fitted or top-dose-only effect, or another doubt; inactive = no such curve, though single readings can be large or run the other way. Unless noted, % is scaled to controls: 0 for no effect and ±100 for the full control effect.

For COc1ccc(C(=O)NCC(O)COc2ccc(C(C)(C)C)cc2)cc1[N+](=O)[O-] (centres undefined) the results were HPGD inh -3.6%, IMPase Li cell 0.6%, PNC inhibitor -14.9 and ALDH1A1 inh -13.6%.
For Cc1cc(C)cc(Nc2nc3ccccc3n3cnnc23)c1 the results were IMPase cell inh 5.4.
O=C(Oc1cc(-c2ccccc2)no1)c1cccc(C(F)(F)F)c1 was read as HPGD inh -16.8%, IMPase cell inh 2.7, IMPase Li cell 13.2%[38.3 µM], PNC inhibitor 42.2 and ALDH1A1 inh 7.94µM*.
`COc1nc(-c2ccccc2)ccc1-c1noc(-c2ccc(F)cc2)n1` gave HPGD inh inconclusive, IMPase cell inh 2.2, IMPase Li cell 8.91µM*, PNC inhibitor -9.0 and ALDH1A1 inh inconclusive.
COc1cccc(C(c2sc3nc(C)nn3c2O)N2CCc3ccccc3C2)c1 (centres undefined) was read as HPGD inh 11.2µM*, IMPase cell inh 0.4, IMPase Li cell 21.0%[38.3 µM], PNC inhibitor 14.4 and ALDH1A1 inh inconclusive.
Screening COC(=O)c1cc(=O)nc2sc3ccccc3n12 returned HPGD inh -5.8%, IMPase cell inh 2.0, IMPase Li cell -0.2%[38.3 µM], PNC inhibitor 14.8 and ALDH1A1 inh inconclusive.
O=C(OCc1nnc(-c2ccccc2)o1)c1ccc2c(c1)OCCO2 was read as HPGD inh 7.94µM*, IMPase cell inh 6.6, IMPase Li cell 5.6%[38.3 µM], PNC inhibitor -6.4 and ALDH1A1 inh 5.8%.
`S=c1[nH]nc(COc2ccccc2)n1/N=C/c1cccs1` gave HPGD inh 14.1µM*, IMPase cell inh 4.1, IMPase Li cell -13.9%, PNC inhibitor inconclusive and ALDH1A1 inh -1.2%.
For Cc1ccccc1S(=O)(=O)Cc1ccc(C(=O)NCc2cccnc2)o1 the results were HPGD inh -7.7%, IMPase cell inh 1.2, IMPase Li cell 27.3%[38.3 µM], PNC inhibitor 1.2 and ALDH1A1 inh 14.1µM*.
O=c1cc(CSc2nnc(COc3ccc(Cl)cc3)o2)c2ccccc2[nH]1 was read as HPGD inh -20.9%, IMPase cell inh -9.3, IMPase Li cell 29.9%[38.3 µM], PNC inhibitor -17.8 and ALDH1A1 inh 5.6%.
`Cc1cnc(C)c(N2CCN(Cc3nc(-c4cccc(F)c4F)oc3C)CC2)n1` gave IMPase Li cell 20.1% and ALDH1A1 inh -5.8%.
For O=C(O)c1ccc(N2Cc3ccccc3C2)cc1O the results were HPGD inh 15.8µM*, IMPase cell inh 4.6, IMPase Li cell 31.2%[38.3 µM], PNC inhibitor 1.4 and ALDH1A1 inh 28.2µM*.
Cc1ccccc1CS(=O)(=O)Cc1ccc(C(=O)NCc2ccco2)o1 was read as HPGD inh 1.0%, IMPase cell inh 3.8, IMPase Li cell -5.2%[38.3 µM], PNC inhibitor 120.0 and ALDH1A1 inh -7.9%.
`O=C(O)CC(c1cccc2ccccc12)n1cccc1` (centres undefined) gave HPGD inh 35.5µM*, IMPase cell inh -18.5, IMPase Li cell -20.6%[38.3 µM], PNC inhibitor 44.2 and ALDH1A1 inh -7.1%.
For N=C(N)SCC(=O)O the results were HPGD inh -12.0%, IMPase Li cell -14.8% and ALDH1A1 inh 6.6%[13.5 µM].
Screening CC1CCC(C(C)C)C(OP(=O)(c2ccc(N(C)C)cc2)C(O)c2cccnc2)C1 (centres undefined) returned HPGD inh -1.5%, IMPase Li cell -2.0%, PNC inhibitor -113.8* and ALDH1A1 inh -1.7%.
For Cc1ccccc1-c1nc(NCCN2CCOCC2)c2ccccc2n1 the results were HPGD inh -14.8%, IMPase Li cell -1.7% and ALDH1A1 inh 6.5%.
`CC(/C=N/n1c(-c2ccc(Cl)cc2)n[nH]c1=S)=C\c1ccco1` gave IMPase cell inh 4.9, PNC inhibitor inconclusive and ALDH1A1 inh 28.2µM*.
Screening COCCNC(=O)Nc1ccc2c(c1)N(C)C(=O)CS2 returned HPGD inh -7.2%, IMPase cell inh 0.5, IMPase Li cell -6.6%[38.3 µM], PNC inhibitor -8.7 and ALDH1A1 inh 22.4µM*.
`O=C(N1CCOCC1)n1cnc2ccccc21` gave HPGD inh -9.2%, IMPase cell inh -4.5, IMPase Li cell 2.0%, PNC inhibitor -100.0* and ALDH1A1 inh -2.6%.
Screening CCOC(=O)c1[nH]c2c(c1-c1ccccc1)C(=O)CC(c1ccc(OC)c(OC)c1)C2 (centres undefined) returned HPGD inh -2.5%, IMPase Li cell 7.3%, PNC inhibitor 22.4 and ALDH1A1 inh 12.6µM*.
`CN(C)S(=O)(=O)c1cccc(NC(=S)Nc2ccc(Cl)cc2Cl)c1` gave HPGD inh inconclusive, IMPase cell inh -1.6, IMPase Li cell 48.6%[38.3 µM], PNC inhibitor inconclusive and ALDH1A1 inh 12.6µM*.
For CCn1nnc(NC(=O)c2ccc(C(C)(C)C)cc2)n1 the results were HPGD inh -13.0%, IMPase cell inh 0.5, IMPase Li cell 3.6%[38.3 µM], PNC inhibitor 27.3 and ALDH1A1 inh -13.2%.
COC(=O)c1c(C)[nH]c(C(=O)CSc2ccc(Cl)cc2)c1C was read as HPGD inh -7.7%, IMPase cell inh 8.5, IMPase Li cell 24.6%[38.3 µM], PNC inhibitor -16.0 and ALDH1A1 inh 5.4%.
Screening CCOC(=O)c1c(C)[nH]c(NC(=O)N2CCOCC2)c1C returned HPGD inh -10.4%, IMPase cell inh -3.8, IMPase Li cell -1.7%[38.3 µM], PNC inhibitor 14.2 and ALDH1A1 inh 4.7%.
N/C(=N\OC(=O)c1ccco1)c1ccc(Br)cc1 was read as HPGD inh -10.6%, IMPase cell inh 12.1, IMPase Li cell -14.5%[38.3 µM], PNC inhibitor -14.2 and ALDH1A1 inh 3.16µM*.
Cc1nc(OCC(=O)c2ccc(Cl)cc2)c(C#N)c2c1COC(C)(C)C2 was read as HPGD inh -12.6%, IMPase cell inh 4.4, IMPase Li cell 3.6%[38.3 µM], PNC inhibitor 1.3 and ALDH1A1 inh inconclusive.
`O=C(c1ccncc1)N1CCC[C@@]2(CCN(C(c3ccccc3)c3ccccc3)C2)C1` gave HPGD inh -3.3%, IMPase Li cell 20.2% and ALDH1A1 inh -5.0%.
For COC(=O)Cn1c(=NC(=O)C(C)(C)C)sc2c(C)cc(C)cc21 the results were HPGD inh -17.8%, IMPase cell inh 10.4, IMPase Li cell 38.0%[38.3 µM], PNC inhibitor -24.5 and ALDH1A1 inh 3.2%.
For CC1CCc2c(sc(NC(=O)C3c4ccccc4Oc4ccccc43)c2C#N)C1 (centres undefined) the results were IMPase cell inh 6.3.
For C=C(C)CSc1nc2c(c(=O)[nH]c(=O)n2C)n1CCC(C)C the results were HPGD inh -9.0%, IMPase cell inh 17.7, IMPase Li cell 2.2%[38.3 µM], PNC inhibitor -5.2 and ALDH1A1 inh inconclusive.
